TDP1 cell noCPT = qHTS for Inhibitors of human tyrosyl-DNA phosphodiesterase 1 (TDP1): qHTS in cells in absence of CPT; DT40 Tdp1-/- hTDP1 cells, no CPT, ATP luminescence, 48 h; Potency, µM (top dose mostly 46.2 µM), for inactives: at the top dose activity change, negative = growth inhibition, hits mostly inhibitors; 15% of 420,000 active; AID 686978, 2013; also: potency is read from the fitted curve at half-maximal effect; nearly all actives have a fitted effect of over 55% in size
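Growth kinetics read by CellTiter-Glo luminescence after ≥48 hr at 37 °C. Cells: DT40 Tdp1-/- stably carrying human TDP1, 400 per well, compound exposure in the absence of CPT (DMSO vehicle).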
HT1080 IDH1KD tx = toxicity to HT-1080 IDH1 knockdown cells (counter line); HT-1080 IDH1 knockdown viability, ATP luminescence, 48 h; Potency, µM (series often up to 46.1 µM), for inactives: at the top dose activity, negative = toxicity, actives largely listed as cytotoxic; 2% of 360,000 active; AID 686971;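 also: potency is read from the fitted curve at half-maximal effect; 0% = DMSO wells and -100% = cell-free medium wells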
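HT-1080-IDH1KD cells (IDH1 knocked down), 750/well in RPMI with 5% FBS, treated with compound 48 h at 37 degrees C. Viability by CellTiter-Glo luminescence, normalised to DMSO and no-cell wells; concentration-response curves classed.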
DT40 TDP1 CPT = DT40-hTDP1 cell growth loss with CPT | chicken DT40 Tdp1-/-;hTDP1 cells + 20 nM CPT, ATP luminescence, 48 h | Potency, µM (highest dose often 46.2 µM), for the others: at the highest dose activity change, negative = growth inhibition, most hits filed as inhibitors | 12% of 420,000 active | AID 686979; also: potency is read from the fitted curve at half-maximal effect; nearly all actives have a fitted effect of over 55% in size
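Cell growth measured by CellTiter-Glo luminescence after a minimum 48 h, 37 C compound exposure with 20 nM CPT in Tdp1-knockout DT40 cells stably expressing hTDP1, seeded 400/well; qHTS titration format.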
IL-1B inflam inh = inhibitors of inflammasome signaling (IL-1 beta secretion) | THP-1 LPS/ATP IL-1B secretion, AlphaLISA, 16 h; active compounds read low | AID 743279 | activity change, % at 57.5 µM | 4.7% of 360,000 active; in the data active = activity change below about -50%; inconclusive = mostly about -30% to -49%
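Secreted IL-1B measured by AlphaLISA bead assay after 16 h compound exposure of THP-1 cells; compounds (final up to 57.5 uM) added 1 h before LPS (250 ng/mL) and ATP (1.25 mM) stimulation; lower signal means less secretion.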
HT1080-NT tox = kills 2HG-producing HT-1080-NT fibrosarcoma cells | 1.6% of 360,000 active | Potency, µM (highest dose often 46.1 µM), for the others: top-dose activity, negative = less viability, usual class: cytotoxic | AID 686970 | HT-1080-NT fibrosarcoma viability, CellTiter-Glo ATP luminescence, 48 h;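 also: NT is the 2HG producing partner of a matched IDH1 knockdown line; potency is read from the fitted curve at half-maximal effect; 0% = DMSO-treated cells and -100% = media-only wells without cells; nearly all actives have a fitted effect of over 55% in size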
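Read-out is CellTiter-Glo luminescence after 10 minutes at room temperature, following 48 hours' compound treatment of HT-1080-NT cells (750 cells/well, RPMI, 5% FBS, 37 degrees C).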
* marks the source's active call; other numbers are inactive results; ? = inconclusive; . = not tested or not shown; [ ] = dose if it differs, or a comment. Shown are actives, neighbours in structure and some others; about 19% of the full set was active somewhere. Unless noted, calls follow the shape of the dose curve; as a rule, active = well fitted curve in the direction sought with a large enough effect; inconclusive = small, poorly fitted or top-dose-only effect, or another doubt; inactive = no such curve, though single readings can be large; an effect the other way counts as inactive or inconclusive. Unless noted, % is scaled to controls: 0 for no effect and ±100 for the full control effect.

SMILES | TDP1 cell noCPT | HT1080 IDH1KD tx | DT40 TDP1 CPT | IL-1B inflam inh | HT1080-NT tox
CCCCn1c(CNC(=O)C23CC4CC(CC(C4)C2)C3)nnc1SC(C)CC (configuration not stated) | 20.6µM* | ? | 23.1µM* | -16.2 | ?
Cc1onc(-c2ccccc2)c1-c1ccnn1C(=O)NC(C)C | ? | 14.5% | -21.5% | -60.3* | 22.7%
CC(=O)Oc1c(-c2ccc(Br)o2)oc2ccccc2c1=O | 14.6µM* | ? | 25.9µM* | -29.3 | -18.9%
COc1ccccc1NC(=O)c1c(C)cc(C)nc1SCC(=O)c1ccc(Cl)cc1 | -24.7% | . | -26.5% | . | .
CC(=O)NC(c1ccccc1)c1nc(-c2cnc3ccccc3c2)cs1 (configuration not stated) | 20.6µM* | 2.8% | 11.6µM* | 0.0 | 2.7%
C/C(=N\Nc1cc(C)nc(-c2ccccc2O)n1)c1ccccc1 | ? | ? | ? | -67.7* | ?
O=C(Cc1ccc(F)cc1)NCCc1cnc[nH]1 | 23.3% | 1.4% | -0.4% | 12.2 | 6.8%
COC(=O)c1csc(S(=O)(=O)N2CCCCC2)c1OC | -2.9% | 0.0% | 4.2% | 20.7 | -9.0%
CCn1cc[n+](C)c1P(c1ccccc1)c1ccccc1 | 0.013µM* | -23.0% | 0.651µM* | 0.0 | -17.8%
Cc1cc(N2CCN(C(=O)c3ccco3)CC2)c2ccccc2n1 | -14.2% | -2.9% | -15.3% | -2.0 | 2.6%
NC(=O)N/N=C1\c2ccccc2-c2c(C(N)=O)cccc21 | -4.1% | -15.1% | -52.9% | -0.9 | ?
COc1ccccc1/C=C/C(=O)OCC(=O)c1cc(C)n(C)c1C | ? | 19.2% | ? | -13.6 | 22.8%
Cc1cc(C)cc(NC(=S)NCc2cccs2)c1 | ? | -1.1% | 14.6µM* | 0.0 | -9.0%
COC(=O)c1cnc(NC(=O)C2(C)CCCN(C(C)=O)C2)s1 (configuration not stated) | 0.0% | 18.1% | -4.4% | 18.2 | ?
COc1ccc(C2=CC(c3ccccc3F)n3ncc(C(=O)Nc4ccc(C)cc4)c3N2)cc1 (configuration not stated) | 20.6µM* | . | 5.17µM* | . | .
Cc1ccc(CN2CCN(Cc3ccncc3)CC2CCO)o1 (configuration not stated) | ? | 15.8% | 3.8% | -8.3 | 12.5%
CCOC(=O)Cn1nnnc1CN(Cc1ccc(OC)cc1)Cc1cc2cc(CC)ccc2[nH]c1=O | ? | -4.9%[9.24 µM] | 14.6µM* | -89.2* | -28.6%
CCNc1ccc(C2(O)C(=O)c3ccccc3C2=O)cc1 | 6.1% | 13.7% | 12.3% | 0.0 | ?
NC(=O)c1sc2nccc(Nc3ccccc3)c2c1N | 20.6µM* | -13.1% | 10.3µM* | -11.6 | -7.3%
Cc1nc2c(cnn2-c2ccccc2)c(=O)[nH]1 | -6.6% | 19.2% | -6.3% | 20.7 | 25.4%
CCn1cc(C(=O)NCCN(C)C)c(=O)c2cc(F)c(N3CCN(C)CC3)cc21 | -26.5% | -5.6% | 5.6% | ? | 1.1%
Cc1ccc(C)c(-n2nnnc2SCC(=O)NCC2CCCO2)c1 (configuration not stated) | 6.1% | 5.7% | -8.7% | -2.8 | 0.6%
O=C(CSc1nnc(NC2CCCCC2)s1)NCc1ccco1 | ? | -4.0% | 14.2% | 3.7 | -0.6%
Cc1ccccc1Nc1nnc(SCC(=O)N(C)C2CCS(=O)(=O)C2)s1 (configuration not stated) | -5.3% | 7.1% | 17.3% | 3.5 | 15.7%
Cc1cc(NCCCN)nc(-c2ccccc2O)n1 | ? | -17.1% | ? | -61.7* | -21.2%
SMILES | TDP1 cell noCPT | HT1080 IDH1KD tx | DT40 TDP1 CPT | IL-1B inflam inh | HT1080-NT tox
Cc1ccc(C)c(-c2nc(Cn3c(=O)cc(-c4ccccc4)c4c(C)nn(C)c43)c(C)o2)c1 | -8.8% | . | ? | . | .
COc1ccccc1NC(=O)c1ccc(-c2nn(C)c(=O)c3ccccc23)cc1 | 20.6µM* | 0.7% | ? | -55.6* | -3.0%
Cc1ccc(-c2csc(/C(C#N)=C(\O)CCl)n2)cc1 | ? | -13.0% | ? | -72.8* | -20.8%
COc1ccc(/C=C/c2c([N+](=O)[O-])c(=O)n(C)c(=O)n2C)cc1OC | -13.2% | 0.0% | -1.1% | -4.0 | 20.0%
COc1ccc(N=c2nc(-c3ccc(C)cc3)n(-c3ccccc3)s2)cc1 | 3.55µM* | . | 3.98µM* | . | .
CCCc1ccc(OCC(=O)Nc2sc3c(c2C(=O)OCC)CCC(C(C)(C)C)C3)cc1 (configuration not stated) | -3.4% | . | -4.0% | . | .
CCc1ccc2[nH]c(=O)c(CN(CCN(C)C)C(=O)Nc3ccccc3)cc2c1 | ? | ? | ? | -58.6* | ?
CCOc1ccccc1CN1CCNC(=O)C1CC(=O)NCc1ccccn1 (configuration not stated) | 15.3% | -1.2% | -25.3% | 0.1 | -0.6%
Cc1ccccc1NC(=S)NNc1ncc(C(F)(F)F)cc1Cl | -26.0% | -3.6% | -10.8% | -9.2 | 3.6%
Cc1cc(C)cc(N(CC(=O)Nc2cccc(C)n2)S(=O)(=O)c2c(C)noc2C)c1 | 13µM* | -18.5% | 20.6µM* | -28.1 | -29.4%
Cc1cc(C(=O)COC(=O)c2ccc(N)c([N+](=O)[O-])c2)c(C)n1-c1ccc2c(c1)OCO2 | 5.8µM* | ? | 9.2µM* | 0.0 | -16.7%
CC(C)n1c(SCC(=O)Nc2ccc(N3CCOCC3)cc2)nnc1-c1ccco1 | -26.4% | 18.7% | -2.5% | -2.7 | 3.1%
c1ccc(-c2cc3c(N4CCN(c5ccccc5)CC4)ncnc3s2)cc1 | 18.4µM* | -9.5% | ? | -29.7 | -25.6%
CSc1cccc(CN2CCCC(C(=O)Nc3cccc(-n4cccn4)c3)C2)c1 (configuration not stated) | ? | -8.1% | ? | -65.9* | -10.5%
N#CCc1ccc(NS(=O)(=O)c2ccc(C3CCCCC3)cc2)cc1 | 14.6µM* | ? | 23.1µM* | 12.1 | ?
O=c1cc(CN2CCN(Cc3ccccc3)CC2)c2cc(Cl)ccc2o1 | -19.2% | 3.0% | -11.7% | 19.6 | -0.8%
COC(=O)c1c(NC(=O)c2nc(SCc3ccccc3C)ncc2Cl)sc2c1CCCC2 | -9.4% | . | -3.7% | . | .
CC1=C(C(=O)N(C)C)CC(CC(=O)NC(c2ccccc2)c2ccccc2)C(=O)N1Cc1ccc(C(C)(C)C)cc1 (configuration not stated) | 23.1µM* | -24.5% | ? | -5.7 | ?
CCOc1ccc(C(C)=O)cc1COc1ccc(-n2cnnn2)cc1 | ? | -1.9% | -23.2% | -57.1* | -0.9%
O=C(c1cccc(Cl)c1)N1CCC(N2CCC(C(=O)N3CCOCC3)CC2)CC1 | -5.7% | 18.5% | 6.2% | 0.7 | 25.9%
Cc1ccc(C(=O)OCC(=O)NCc2cccc(Cl)c2)cc1S(=O)(=O)N1CCCCC1 | ? | -21.3% | ? | -19.1 | -15.3%
Cc1cc(=O)oc2c(N)nccc12 | ? | -16.2% | ? | -105.1* | -25.0%

From PubChem BioAssay
